Calls of active or inactive are those of the source. How the source made its calls: active means hit-call score of the fitted dose curve at least 0.9, where 1 is the maximum; inactive means score below 0.9.
Experiment: ATG_CMV_CIS: Attagene CIS-FACTORIAL HepG2 Assay for human CMV (Internal Marker) (AID 2282928);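 further: endpoint acts as a background internal control marker rather than a target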
Conditions: HepG2 CMV promoter reporter, transcription factor profiling; actives raise or lower the signal
How it was run: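 Readout: fluorescent reporter cDNA fragments separated by capillary electrophoresis after RT-PCR and HpaI cut. Cells: HepG2 carrying transfected cis-promoter reporter constructs, dosed 24 h. Endpoint serves as background internal-marker control, fit bidirectionally versus DMSO.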

| Compound | outcome | AC50 |
| --- | --- | --- |
| CCOC(OCC)C(=O)c1ccccc1 | inactive |  |
| CCCCCCOC(=O)c1ccc(O)cc1 |  | 51 µM (active) |
| C=CCOCC(CO)(CO)CO | inactive |  |
| CCCCC(CC)C(=O)OCCOCCOCCOCCOC(=O)C(CC)CCCC (stereo not drawn) | inactive |  |
| NNc1nc(-c2ccc([N+](=O)[O-])cc2)cs1 | inactive |  |
| CCc1ccccc1O | inactive |  |
| CCC(C)c1nccnc1OC (stereo not drawn) | inactive |  |
| CCCCCCCCC(C)=O | inactive |  |
| CC(C)(C)c1ccc(CCC=O)cc1 | inactive |  |
| CC(=O)Nc1ccc(S(N)(=O)=O)cc1 | inactive |  |
| CC1=NN(c2ccccc2)C(=O)C1 | inactive |  |
| c1ccc(CNc2ncnc3c2ncn3C2CCCCO2)cc1 (stereo not drawn) | inactive |  |
| Cc1ccc2ccc3ccc(C)cc3c2c1 | inactive |  |
| Cc1cc(C(=C2C=CC(=Nc3ccc(S(=O)(=O)O)cc3)C=C2)c2ccc(Nc3ccc(S(=O)(=O)O)cc3)cc2)cc(S(=O)(=O)O)c1N | inactive |  |
| Brc1ccc(Oc2ccc(Br)cc2Br)cc1 | inactive |  |
| O=C(O)C(=O)O | inactive |  |
| FC(F)(F)C1(F)C(F)(F)C(F)(F)C(F)(F)C1(F)F | inactive |  |
| c1cc2cccc3c4cccc5cccc(c(c1)c23)c54 | inactive |  |
| C=CC(=O)OCC(CO)(COCC(COC(=O)C=C)(COC(=O)C=C)COC(=O)C=C)COC(=O)C=C |  | 2.97 µM (active) |

| Compound | outcome | AC50 |
| --- | --- | --- |
| Cc1ccccc1C(OCCN(C)C)c1ccccc1 (stereo not drawn) | inactive |  |
| O=C(O)CN(CCCN(CC(=O)O)CC(=O)O)CC(=O)O | inactive |  |
| Cn1sccc1=O |  | 190 µM (active) |
| COCN(COC)c1nc(N(COC)COC)nc(N(COC)COC)n1 | inactive |  |
| C[N+](C)(CCCNS(=O)(=O)CCC(F)(F)C(F)(F)C(F)(F)C(F)(F)C(F)(F)C(F)(F)F)CC(=O)[O-] | inactive |  |
| CCC(=O)C=Cc1ccc(OC)cc1 | inactive |  |
| CCCCCC(C)OC(=O)COc1ccc(Cl)c2cccnc12 (stereo not drawn) | inactive |  |
| Brc1cc(Br)c(Oc2c(Br)cc(Br)c(Br)c2Br)cc1Br | inactive |  |
| O=C(F)C(F)(F)C(F)(F)C(F)(F)C(F)F | inactive |  |
| CC1CCC(CO)CC1 (stereo not drawn) | inactive |  |
| O=C(c1cc(O)c(O)c(O)c1)c1ccc(O)c(O)c1O | inactive |  |
| C=CC(=O)OCCN(CC)CC |  | 63.2 µM (active) |
| CC(C)(c1ccc(Oc2ccc(N)cc2)cc1)c1ccc(Oc2ccc(N)cc2)cc1 | inactive |  |
| Cc1cccc2c1ccc1ccccc12 | inactive |  |
| CCN(CCC#N)c1ccccc1 | inactive |  |
| O=S(=O)(O)c1ccc2cc(O)ccc2c1 | inactive |  |
| OCC1CCC(CO)CC1 (stereo not drawn) | inactive |  |
| Cc1ccccc1OCC(=O)O | inactive |  |
| NCc1cccc(CN)c1 | inactive |  |

Reference: PubChem BioAssay (EPA / NIEHS)
